These results are taken from PubChem BioAssay (NCI).

Some test systems named below: NCI-H226 lung; NCI-H322M lung; HOP-62 NSCLC; NCI-H460 lung; HOP-92 NSCLC; NCI-H522 lung; A549/ATCC NSCLC; 786-0 renal; COLO 205 colon; DU-145 prostate.
Holding throughout (assay): NCI-60 one-dose screen, 48 h (100 = growth as untreated, 0 = no growth, -100 = all killed)
Common to all, as to conditions: 10 µM unless noted

Compounds without any hit were thinned out: in the full panel of roughly 83,000, 20% have a hit.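 The test compound was applied at a single concentration to cells in 96-well plates for 48 hours, and percent growth was recorded.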 Values without a mark were called inactive. Activity calls are given as the source filed them. How the source made its calls: active means growth percent below 10; inactive means the rest.

Take `COC1CCN(Cc2ccc3c(NNC(=O)c4cnccn4)nc4cc(F)ccc4n23)C1` (stereo not given): the growth was 28.9% in the test on NCI-H226 lung; 30.8% in the test on NCI-H322M lung; 30.4% with HOP-62 NSCLC; 6.39% (active) in the test with NCI-H460 lung; 40.4% in the test on HOP-92 NSCLC; 7.95% (active) in the test on NCI-H522 lung. The growth in the test on A549/ATCC NSCLC is 18.9%; with 786-0 renal it was 12.7%; in the test on COLO 205 colon, 12.5%; in the test on DU-145 prostate, 34.8%.

In the case of `Fc1ccc(-c2cc3nc(C(Cl)Cl)nc(-c4ccccc4)n3n2)cc1`, the growth in the test on NCI-H226 lung was 85.7%; with NCI-H322M lung it was -33.9% (active); in the test on HOP-62 NSCLC, -36.9% (active); with NCI-H460 lung, -69.1% (active); with HOP-92 NSCLC it was -27.7% (active); with NCI-H522 lung, 42.4%. The growth in the test on A549/ATCC NSCLC is -45.6% (active); in the test on 786-0 renal, 5.34% (active); with COLO 205 colon, -72.5% (active); in the test on DU-145 prostate, -33.8% (active).

On to `[Cl][Ru].c1ccc(-c2cccc(-c3ccccn3)n2)nc1.c1ccc(-c2ccnc3c2ccc2c(-c4ccccc4)ccnc23)cc1`, for which the growth in the test with NCI-H226 lung is 80.1%; in the test on NCI-H322M lung it was 76.6%; in the test on HOP-62 NSCLC, 78.7%; in the test on NCI-H460 lung it was 54.8%; in the test on HOP-92 NSCLC, -12.5% (active); in the test on NCI-H522 lung, 13.3%. The growth was 60.5% in the test on A549/ATCC NSCLC, 89.3% with 786-0 renal, -60% (active) in the test on COLO 205 colon and 32.6% in the test on DU-145 prostate.

Take `N#Cc1c(-c2ccc(Cl)cc2)nc(SCc2ccccc2)nc1N1CCNCC1`: the growth in the test on NCI-H226 lung was 89.4%; with NCI-H322M lung it was 79.6%; with HOP-62 NSCLC, 78.9%; in the test with NCI-H460 lung, -45.6% (active); in the test on HOP-92 NSCLC, 21.8%; with NCI-H522 lung it was 92.4%. The growth is 66.7% with A549/ATCC NSCLC, 64.3% with 786-0 renal, -8% (active) in the test with COLO 205 colon and 63.8% in the test on DU-145 prostate.

For `CN(C)c1ccc(-c2c(NC(C)(C)C)nc3c(OCCc4ccccc4)cccn23)cc1`, the growth with NCI-H226 lung is 10.6%; with NCI-H322M lung it was 12.2%; with HOP-62 NSCLC it was 25.1%; in the test on NCI-H460 lung, 3.22% (active); in the test on HOP-92 NSCLC, -27.5% (active); in the test on NCI-H522 lung, 5.7% (active). The growth in the test with A549/ATCC NSCLC is 23.2%; in the test on 786-0 renal, 20.8%; in the test on COLO 205 colon, -84.6% (active); in the test on DU-145 prostate it was 33.2%.

As for `Clc1ccc2oc3c(OCCCn4ccnc4)c4ccccc4nc3c2c1`, the growth in the test with NCI-H226 lung was 88.5%; in the test with NCI-H322M lung, 73.2%; in the test with HOP-62 NSCLC it was 87.4%; in the test with NCI-H460 lung, 32.6%; in the test on HOP-92 NSCLC it was 53%; in the test on NCI-H522 lung it was 44%. Besides, the growth with A549/ATCC NSCLC was 62%; in the test on 786-0 renal, 46.5%; in the test with COLO 205 colon, 36%; with DU-145 prostate it was 64.1%.

For `COc1cc(/C=C/C(=O)c2ccccc2)ccc1Oc1nc(NCCO)nc(N2CCOCC2)n1`, the growth with NCI-H226 lung was 107%; with NCI-H322M lung it was 99.3%; with HOP-62 NSCLC it was 90.1%; with NCI-H460 lung it was 110%; with HOP-92 NSCLC it was 90.9%; with NCI-H522 lung it was 99.3%. Further, the growth in the test on A549/ATCC NSCLC is 98.8%; in the test on 786-0 renal it was 105%; in the test on COLO 205 colon, 116%; in the test on DU-145 prostate, 104%.

Regarding `COc1ccc(-c2nc3ccc(-c4nnc(SCC(=O)Nc5ccc(C(C)=O)cc5)o4)cc3[nH]2)cc1`, the growth is 100% in the test on NCI-H226 lung; 110% in the test with NCI-H322M lung; 113% in the test with HOP-62 NSCLC; 103% in the test on NCI-H460 lung; 114% in the test with HOP-92 NSCLC; 103% with NCI-H522 lung. Besides, the growth in the test on A549/ATCC NSCLC was 112%; in the test on 786-0 renal, 105%; with COLO 205 colon, 113%; in the test on DU-145 prostate it was 110%.

Consider `N#Cc1nc(-c2ccccc2)oc1S(=O)(=O)N1CCN(CCc2ccccn2)CC1`, for which the growth in the test on NCI-H226 lung is 98.1%; in the test on NCI-H322M lung it was 95.6%; in the test with HOP-62 NSCLC, 109%; in the test with NCI-H460 lung it was 100%; in the test on HOP-92 NSCLC, 38.1%; in the test with NCI-H522 lung, -66% (active). Also, the growth in the test with A549/ATCC NSCLC is 103%; in the test on 786-0 renal, 8.4% (active); in the test on COLO 205 colon, 30.1%; in the test with DU-145 prostate it was 75.4%.

Consider `O=C(CN1CCOCC1)NNc1ncnc2ccccc12`, for which the growth in the test with NCI-H226 lung was 107%; with NCI-H322M lung it was 102%; with HOP-62 NSCLC it was 115%; with NCI-H460 lung, 108%; in the test on HOP-92 NSCLC, 51.5%; in the test with NCI-H522 lung, -61% (active). Also, the growth is 105% with A549/ATCC NSCLC, 58.9% with 786-0 renal, 102% in the test on COLO 205 colon and 102% with DU-145 prostate.

Turning to `N#Cc1c(-c2ccc(Cl)cc2)nc2c(-c3ccccc3)c(Nc3ccccc3)nn2c1N`, the growth in the test on NCI-H226 lung was 41.5%; in the test on NCI-H322M lung it was 64%; in the test with HOP-62 NSCLC, 57.5%; in the test with NCI-H460 lung it was -8.88% (active); in the test on HOP-92 NSCLC, 35.2%; in the test on NCI-H522 lung, 72.3%. For the same molecule, the growth in the test on A549/ATCC NSCLC is 29.5%; in the test on 786-0 renal, 25.1%; with COLO 205 colon it was 57%; with DU-145 prostate, 63.6%.

For `Cc1cc(C(=O)Nc2sc3c(c2C(N)=O)CCC(=O)C3)ccc1OCCN1CCCCC1`, the growth in the test on NCI-H226 lung is 109%; with NCI-H322M lung, 111%; in the test on HOP-62 NSCLC, 119%; in the test with NCI-H460 lung, 99.4%; in the test on HOP-92 NSCLC, 113%; in the test with NCI-H522 lung, 90.8%. Further, the growth is 81.1% with A549/ATCC NSCLC, 111% in the test on 786-0 renal, 106% with COLO 205 colon and 99.2% in the test with DU-145 prostate.
